# Assay outcomes (PubChem)
# Compounds with a hit are over-represented: about 19% of the library has one in this group of screens.
# HT1080 IDH1KD tx: toxicity to HT-1080 IDH1 knockdown cells (counter line); actives 2% (n = 360,000); HT-1080 IDH1 knockdown viability, ATP luminescence, 48 h; Potency, µM (top dose mostly 46.1 µM), without a hit: at the top dose activity, negative = toxicity, actives largely listed as cytotoxic;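 note: potency is the fitted concentration of half-maximal effect; 0% = DMSO wells and -100% = cell-free medium wells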
#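 Luminescent ATP read-out (CellTiter-Glo, 10 min at room temperature) after 48 h compound exposure at 37 °C gave viability of IDH1-knockdown HT-1080 cells. Activity was normalised to DMSO and cell-free wells, then fitted as concentration-response curves.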
# DT40 TDP1 no CPT: qHTS for Inhibitors of human tyrosyl-DNA phosphodiesterase 1 (TDP1): qHTS in cells in absence of CPT. Potency, µM (highest dose often 46.2 µM), without a hit: at the top dose activity change, negative = growth inhibition, hits mostly inhibitors. actives 15% (n = 420,000). DT40 Tdp1-/- hTDP1 cells, no CPT, ATP luminescence, 48 h; note: potency is the fitted concentration of half-maximal effect; nearly all actives have a fitted effect of over 55% in size
#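 Growth of hTDP1-complemented DT40 Tdp1-knockout cells is measured by ATP luminescence after at least 48 hr compound exposure at 37 °C, with DMSO substituting for the 20 nM CPT used in the parallel screen.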
# DT40 TDP1 CPT: DT40-hTDP1 cell growth loss with CPT. actives 12% (n = 420,000). Potency, µM (series often up to 46.2 µM), without a hit: at the highest dose activity change, negative = growth inhibition, hits mostly inhibitors. chicken DT40 Tdp1-/-;hTDP1 cells + 20 nM CPT, ATP luminescence, 48 h; note: potency is the fitted concentration of half-maximal effect; nearly all actives have a fitted effect of over 55% in size
#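 Chicken DT40 Tdp1-/- cells complemented with human TDP1, 400 cells/well, exposed to compounds plus 20 nM camptothecin for at least 48 h at 37 C; viability read as ATP content by CellTiter-Glo luminescence.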
# HT1080-NT tox: kills 2HG-producing HT-1080-NT fibrosarcoma cells. HT-1080-NT fibrosarcoma viability, CellTiter-Glo ATP luminescence, 48 h. Potency, µM (top dose mostly 46.1 µM), for inactives: top-dose activity, negative = less viability, usual class: cytotoxic. actives 1.6% (n = 360,000). AID 686970;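 note: NT is the 2HG producing partner of a matched IDH1 knockdown line; potency is the fitted concentration of half-maximal effect; 0% = DMSO-treated cells and -100% = media-only wells without cells; nearly all actives have a fitted effect of over 55% in size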
#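 Fibrosarcoma NT cells, 750 per well in 5% FBS RPMI, were exposed to compound for 48 hours. Viability: CellTiter-Glo luminescence.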
# IL-1B inflam inh: blocks inflammasome-driven IL-1 beta release; AID 743279; actives 4.7% (n = 360,000); THP-1 LPS/ATP IL-1B secretion, AlphaLISA, 16 h; active compounds read low; activity change, % at 57.5 µM; in the data active = activity change below about -50%; inconclusive = mostly about -30% to -49%
#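 THP-1 cells pretreated 1 hr with compounds (up to 57.5 uM final), then stimulated with LPS (250 ng/mL final) plus ATP (1.25 mM final); secreted IL-1B measured by AlphaLISA after 16 hr, decreased signal indicating inhibition.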
# An asterisk follows results filed as active; ? = inconclusive; . = no result given; [ ] = remark or other dose. Unless noted, calls come from the whole dose curve; as a rule, active = well fitted curve in the direction sought with a large enough effect; inconclusive = small, poorly fitted or top-dose-only effect, or another doubt; inactive = no such curve, though single readings can be large; an effect the other way counts as inactive or inconclusive. Unless noted, % is set by controls: 0 for no effect and ±100 for the full control effect.
SMILES,HT1080 IDH1KD tx,DT40 TDP1 no CPT,DT40 TDP1 CPT,HT1080-NT tox,IL-1B inflam inh
CCOc1ccc(CCN2C(=O)C(=O)N([C@@H](Cc3ccc(O)cc3)CN3CCC[C@H]3CN3C(=O)C(=O)NC[C@@H]3Cc3ccc(O)cc3)C[C@@H]2Cc2ccccc2)cc1,-4%,?,?,-5%,0
COc1ccc(Cn2c(SCC(=O)Nc3ccc(OC)cc3)nc3ccccc32)cc1,.,?,26µM*,.,.
O=C(COC(=O)Cn1[nH]c(=O)c2ccccc2c1=O)NNC(=O)c1ccc(Br)cc1,0%,23%,-10%,-3%,-8
C[C@H]1CN([C@@H](C)CO)C(=O)Cc2cc(NC(=O)CCC(F)(F)F)ccc2O[C@H]1CN(C)S(=O)(=O)c1ccc(Cl)cc1,4.6µM*,?,5.2µM*,3.7µM*,50
CC(=O)Nc1ccc(S(=O)(=O)N2CCN(C(=O)c3ncoc3-c3ccc(C)cc3)CC2)cc1,-9%,?,-6%,-3%,?
Cc1ccc(S(=O)(=O)Cc2sc3ccccc3[n+]2C)cc1,-1%,?,-25%,10%,11
COc1ccccc1CCNCc1ccc(OC)c(OCc2ccccc2)c1,?,13µM*,-92%,?,-99*
Cn1c(SCC(=O)N/N=C/C=C/c2ccco2)nc2ccccc21,8%,18µM*,18µM*,12%,0
Cc1ccc(C2(CCNS(=O)(=O)c3ccc(C)cc3)CCOC(C(C)C)C2)cc1 (configuration not stated),-25%,?,?,-15%,-8
O=C(NCCc1c[nH]c2ccccc12)c1ccc([N+](=O)[O-])o1,?,23µM*,15µM*,?,-87*
Cc1ccc(S(=O)(=O)N/N=C\c2cn(CC(N)=O)c3ccccc23)cc1C,-14%,-11%,-17%,-9%,19
CC1=C(C(=O)N2CCCCCC2)CC(CC(=O)NCC2CCCCC2)C(=O)N1Cc1ccc(F)cc1 (configuration not stated),-1%,?,23µM*,-19%,-25
Cn1c(=O)oc2cc(S(=O)(=O)N3CCCC(C(=O)NCc4cccs4)C3)ccc21 (configuration not stated),0%,-19%,?,-1%,19
C[C@@H]1CN(Cc2ccc3c(c2)CN(C(=O)c2ccc(Oc4ccccc4)o2)CCO3)C[C@H](C)O1,.,12µM*,-14%[9.04 µM],.,.
c1ccc(COc2cccc(-c3cc4nc(NCc5ccc6c(c5)OCO6)ccn4n3)c2)cc1,-24%,?,?,-16%,-28
CCOc1ccc(CCNC(=O)C2CCN(c3ncnc4c3nc3n4CCCCC3)CC2)cc1,.,-6%,?,.,.
CCOC(=O)C1CCCN(c2nc3ccccc3nc2C(C#N)C(=O)NCc2ccccc2)C1 (configuration not stated),-1%,9.2µM*,?,2%,-5
Cc1ccc(C)c(Cn2c(C(C)O)nc3ccccc32)c1 (configuration not stated),-4%,?,?,-1%,12
COc1ccc(CC(N)c2csc(NC(=O)Nc3ccccc3Cc3ccccc3)n2)cc1 (configuration not stated),?,16µM*,21µM*,?,-52*
COc1ccc(Cn2c(=O)c3oc4ccccc4c3n(Cc3ccc(Cl)cc3)c2=O)cc1,.,0%,0%,.,.
COc1cccc(CNC(=O)[C@H](C)NC(=O)C2CCN(S(=O)(=O)c3ccccc3)CC2)c1,5%,?,?,13%,32
C=CCC[C@@H](Cc1ccc(F)cc1)C(=O)OC[C@@H](Cc1c[nH]c2ccccc12)NC(=O)[C@@H](CC=C)CC(=O)N[C@@H](CO)Cc1ccccc1,-3%,?,23µM*,-1%,-19
COc1cc(CNc2nc(C)c([N+](=O)[O-])c(C)c2C#N)cc(OC)c1OC,-14%,18µM*,21µM*,-1%,39
CCOC(=O)c1c(-c2ccccc2)csc1NC(=O)CSc1ccccc1,17%,?,-20%,18%,3
COc1ccc(C(=O)Nc2nc3n(n2)C(c2ccc(Cl)cc2)C=C(c2ccccc2)N3)cc1OC (configuration not stated),.,15µM*,15µM*,.,.
SMILES,HT1080 IDH1KD tx,DT40 TDP1 no CPT,DT40 TDP1 CPT,HT1080-NT tox,IL-1B inflam inh
CCN1C(Br)=CCc2ccccc21,.,-11%,6%,.,.
CCOc1ccc(NC(=O)Cc2coc3ccc(C)cc23)cc1,.,21µM*,16µM*,.,.
CN1CCN(CCCNC(=O)c2ccc(/C=C3/Sc4ccccc4N(Cc4cccc(Cl)c4)C3=O)cc2)CC1,-26%,?,?,28%,-4
CCN1CCN(C(=O)C2CCN(Cc3nc(-c4cccc(Cl)c4)oc3C)CC2)CC1,-18%,16µM*,21µM*,-20%,?
COc1ccc(NC(=O)c2ccco2)cc1NC(=O)c1cc(Br)ccc1Cl,.,21µM*,-28%,.,.
CN1CCN(Cc2nc(N)nc(Nc3ccc4c(c3)OCCO4)n2)CC1,0%,-21%,-3%,-1%,12
Cc1cc(-n2cnnn2)ccc1C(C)C,1%,-15%,-21%,7%,18
COc1ccccc1N1CCN(Cc2cnc3ccc(Cl)cn23)CC1,-1%,13µM*,23µM*,9%,22
CCCCc1ccc(S(=O)(=O)NC2CCS(=O)(=O)C2)cc1 (configuration not stated),-15%,21µM*,21µM*,?,5
COc1ccc(-c2csc(C(NC(C)=O)c3ccc(F)c(F)c3)n2)cn1 (configuration not stated),-9%,?,23µM*,8%,-12
CC(CC(O)C1OC1(C)C)C1CCC2(C)C3=CCC4C(C)(C)C(=O)CCC4(C)C3CC[C@@]12C (some centres not stated),.,7.3µM*,5.2µM*,.,.
COc1cccc(C2C(C(=O)Nc3ccccc3OC)=C(C)Nc3nc(-c4ccco4)nn32)c1 (configuration not stated),.,18µM*,?,.,.
COc1cccc(-c2ccc3ncnc(NCc4ccccc4OC)c3c2)c1,.,15µM*,?,.,.
CCN(CC)S(=O)(=O)c1ccc(Cc2ncc(C(F)(F)F)cc2Cl)s1,-22%,21µM*,?,-15%,-58*
Cc1ccc(NS(=O)(=O)N2CCOCC2)cc1,2%,-1%,-14%,-7%,-4
CCc1nc2c(OCc3ccc(C(F)(F)F)cc3)cccn2c1N(C)C(=O)c1ccc(C)cc1,?,23µM*,23µM*,?,-76*
Cc1ccccc1-c1cc2nc(Nc3ccc(F)cc3)n(C)c(=O)c2s1,?,23µM*,?,?,-15
CC(=O)N1CCN(c2ccc(NC(=O)c3ccc(Cl)c(Cl)c3)cc2)CC1,7%,?,?,4%,-2
CCN(CC(=O)Nc1ccccc1Br)Cc1nc2ccccc2c(=O)[nH]1,-6%,?,?,-5%,-9
CC1=CN2C(c3cccc([N+](=O)[O-])c3)=NON(c3ccc(C)cn3)C2C=C1 (configuration not stated),10%,?,?,?,42
O=C(Nc1cccc(Cl)c1)ON1CCCCC1,18%,-18%,9%,13%,-21
